# Laboratory results from PubChem BioAssay (NCI).
# This is part of a sample that, as a whole, favours compounds with a hit. Of some 83,000 tested, about 20% had one in any assay.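 Note: values are percent growth. 100 is the growth of untreated cells, values between 100 and 0 indicate rising inhibition; between -100 and 0 indicates cell death.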 Values without a mark were called inactive. Activity calls are given as the source filed them. The calls were made as follows: active = growth percent below 10; inactive = the rest.
# Key:
# Assay in all cases: NCI-60 one-dose screen, 48 h (100 = growth as untreated, 0 = no growth, -100 = all killed)
# Conditions in all cases: 10 µM unless noted
# NCI-H23 lung = test system: NCI-H23 lung
# NCI-H226 lung = test system: NCI-H226 lung
# NCI-H322M lung = test system: NCI-H322M lung
# HOP-62 NSCLC = test system: HOP-62 NSCLC
# NCI-H460 lung = test system: NCI-H460 lung
# HOP-92 NSCLC = test system: HOP-92 NSCLC
# NCI-H522 lung = test system: NCI-H522 lung
# A549/ATCC NSCLC = test system: A549/ATCC NSCLC
# 786-0 renal = test system: 786-0 renal
# COLO 205 colon = test system: COLO 205 colon
# DU-145 prostate = test system: DU-145 prostate
# K-562 leukemia = test system: K-562 leukemia
# MALME-3M melanoma = test system: MALME-3M melanoma
# MDA-MB-231 breast = test system: MDA-MB-231 breast
# RXF 393 renal = test system: RXF 393 renal
# SF-268 CNS = test system: SF-268 CNS
# SF-295 CNS = test system: SF-295 CNS
# SF-539 CNS = test system: SF-539 CNS
# UACC-257 melanoma = test system: UACC-257 melanoma
# M14 melanoma = test system: M14 melanoma
SMILES,growth (NCI-H23 lung),growth (NCI-H226 lung),growth (NCI-H322M lung),growth (HOP-62 NSCLC),growth (NCI-H460 lung),growth (HOP-92 NSCLC),growth (NCI-H522 lung),growth (A549/ATCC NSCLC),growth (786-0 renal),growth (COLO 205 colon),growth (DU-145 prostate),growth (K-562 leukemia),growth (MALME-3M melanoma),growth (MDA-MB-231 breast),growth (RXF 393 renal),growth (SF-268 CNS),growth (SF-295 CNS),growth (SF-539 CNS),growth (UACC-257 melanoma),growth (M14 melanoma)
c1ccc(Nc2cc(-c3cccnc3)[nH]n2)cc1,105%,94.1%,95.5%,84%,111%,94.4%,89.5%,93.3%,98.1%,106%,100%,101%,118%,107%,107%,85.8%,97.6%,70.2%,100%,–
CC(=O)OC[C@H]1OC(Sc2sc(C(=O)c3ccc(Cl)cc3)c(N)c2-c2nc3ccccc3s2)[C@H](OC(C)=O)[C@@H](OC(C)=O)[C@@H]1OC(C)=O (stereo partly specified),63.3%,75.9%,93.9%,90.3%,67.5%,93.7%,88.1%,86.4%,99.3%,90.4%,70.7%,87.7%,69.4%,56.2%,112%,77.3%,95.1%,58.6%,96.6%,–
Oc1ccc(CCl)c2cccnc12,59.4%,101%,71.9%,92.8%,55%,89.2%,52.6%,76.1%,97.6%,35.9%,88.1%,43.9%,37.3%,94.5%,75.7%,73.2%,99%,90.3%,24.9%,–
COc1ccc2nc(NC(=O)c3cccnc3Nc3ccc(S(N)(=O)=O)cc3)sc2c1,105%,95.5%,89.8%,109%,98.9%,84.9%,95.5%,93.5%,78.3%,159%,105%,70.9%,103%,106%,113%,82.6%,92.8%,100%,113%,113%
C(=N/Nc1ncnc2nc[nH]c12)/c1ccccn1,47.6%,39.9%,22.4%,23.6%,55.8%,19.4%,35.7%,35.2%,21.4%,26.1%,32.1%,24.8%,46.4%,53.7%,66.8%,26.6%,20.1%,20.6%,51.5%,–
O=C1CN(CCN2CC(=O)N(Cc3ccccc3)C(=O)C2)CC(=O)N1Cc1ccccc1,97.7%,107%,104%,91.2%,100%,85%,98.8%,102%,110%,109%,117%,107%,103%,102%,108%,103%,109%,115%,98.4%,–
O=C(CCOCCNC(=O)COc1ccc2c(c1)OCC(c1ccc(F)cc1)C2=O)NCCCC(O)(P(=O)(O)O)P(=O)(O)O (stereo unspecified),98%,106%,102%,105%,108%,120%,94.9%,103%,103%,112%,108%,105%,113%,107%,121%,98.6%,102%,101%,112%,–
Cc1ncc(C(=O)Nc2ccc(CN3CCN(C)CC3)c(C(F)(F)F)c2)cc1C#Cc1ccc(N)nc1,3.94% (active),-3.96% (active),20.1%,18.7%,-60.3% (active),-15.9% (active),-8.12% (active),11.3%,-48.8% (active),5.35% (active),18.1%,5.34% (active),-88.9% (active),-64.3% (active),-60.2% (active),-11.9% (active),18.5%,-39.3% (active),0.961% (active),–
CN(C)CCNc1nc2ccccc2c2c(=O)c3cc(F)ccc3sc12,58.6%,83.3%,53%,51.9%,-5.59% (active),10%,37.8%,38.9%,54.1%,-39.6% (active),28.1%,-36.5% (active),81.9%,6.88% (active),40%,45.6%,71.7%,45.3%,91.9%,–
c1ccc2c(-c3nc(-c4c[nH]c5ccncc45)cs3)c[nH]c2c1,74.4%,78.5%,79.1%,49.3%,-26.4% (active),49.2%,56.3%,34.5%,64.9%,-77.8% (active),44.5%,-32% (active),-48.8% (active),12.7%,74.9%,68.5%,50.2%,53%,96.1%,–
Cc1ccc(-c2cnc3sc(C(=O)NCCc4ccccc4)c(C)n23)cc1,95.4%,78.6%,91.6%,89.1%,102%,91.1%,91.7%,109%,97.7%,116%,99.1%,93.9%,95.5%,79.1%,99.1%,86.7%,104%,96.6%,120%,–
Brc1c[n+](Cc2ccc3ccccc3c2)cn1Cc1ccc2ccccc2c1,9.7% (active),34.4%,73.8%,48%,20.1%,-24% (active),13.3%,70%,44.3%,-49.6% (active),38.5%,10.5%,-4.88% (active),8.23% (active),21.6%,14.5%,49.6%,40.1%,-35.4% (active),–
COc1ccc2c(c1OC)C(=O)O[C@H]2[C@H]1c2c(cc3c(c2OC)OCO3)CCN1C,92.5%,99.6%,104%,98.1%,105%,97%,92%,101%,99.5%,104%,117%,66.4%,92.2%,104%,108%,110%,94.1%,98.9%,95.2%,–
O=C(O)C(c1ccccc1)N1C(=O)CSC1=S (stereo unspecified),106%,95.8%,97.9%,99.5%,107%,111%,88.2%,92%,102%,108%,107%,103%,107%,108%,108%,94.4%,104%,100%,101%,100%
Nc1nc(-c2cccc3ccccc23)cc2ccccc12,11.1%,-7.36% (active),46.5%,13.7%,0.0786% (active),19%,-34.3% (active),28.7%,20.9%,-18.4% (active),7.32% (active),-43.8% (active),82.2%,20.7%,-4.3% (active),23.7%,-50.2% (active),-35.9% (active),56.6%,–
NS(=O)(=O)c1ccc(N=Nc2ccc(-c3nn4cc(-c5ccccc5)nc4s3)cc2)cc1,97.1%,99.9%,103%,83%,113%,105%,89.9%,96.9%,94.6%,100%,108%,93.5%,105%,107%,111%,101%,96.5%,97.6%,99.8%,–
